Screening results as filed in PubChem.
The list is not random: actives were taken first. Their share in the collection is about 3%.
USP1-UAF1 inh: USP1/UAF1 (human) deubiquitinase inhibition | AID 743255 | hit rate 0.23% among 390,000 | Potency, µM (top dose mostly 57.1 µM), for the others: top-dose activity change, negative = inhibition, actives largely listed as inhibitors | O94782 | recombinant USP1/UAF1, Ub-Rhodamine cleavage fluorescence; further: on the % scale 0 is the no-effect control and ±100 the full control effect; nearly all actives have a fitted effect of over 60% in size
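In this screen, compounds sit with the deubiquitinase complex (1nM) for 15 min at room temperature before Ub-Rho is added at 150nM final. Fluorescence rise is then followed for 6 reads every 60 seconds.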
PTAP TSG101 blk: blocks PTAP/TSG101 interaction to inhibit HIV-1 budding | Q99816 | Fluorescence polarization, FITC-PTAP peptide / Tsg101 binding | Potency, µM (titrated, usually from 115 µM), without a hit: at the top dose activity change, negative = inhibition, usual class: inhibitors | 340,000 tested, under 10 active | AID 493005; active means well fitted inhibition curve with a large enough effect in the main read-out, with a control signal flat, not every such curve was filed as active; inconclusive means small, poorly fitted or top-dose-only effect, or effect the other way, or a change in a side signal; inactive means no such curve, though single readings can be large or run the other way; further: % of control where 0% means no effect
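Compounds were pin-transferred onto Tsg101 binding domain (10 uM final) in HEPES pH 7.5 buffer, then FITC-PTAP peptide was added at 50 nM final. After 20 min at RT, polarization reported peptide displacement across a qHTS concentration series.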
VDR inhibitor: blocks the human vitamin D receptor | VDR-SRC2-3 peptide fluorescence polarization, 2 h | hit rate 0.93% among 400,000 | P11473 | Potency, µM, for the others: max response, negative = inhibition, most hits filed as inhibitors | AID 504847; further: on the % scale 0 is the no-effect control and ±100 the full control effect
Target sequence (P11473 whole entry, looked up): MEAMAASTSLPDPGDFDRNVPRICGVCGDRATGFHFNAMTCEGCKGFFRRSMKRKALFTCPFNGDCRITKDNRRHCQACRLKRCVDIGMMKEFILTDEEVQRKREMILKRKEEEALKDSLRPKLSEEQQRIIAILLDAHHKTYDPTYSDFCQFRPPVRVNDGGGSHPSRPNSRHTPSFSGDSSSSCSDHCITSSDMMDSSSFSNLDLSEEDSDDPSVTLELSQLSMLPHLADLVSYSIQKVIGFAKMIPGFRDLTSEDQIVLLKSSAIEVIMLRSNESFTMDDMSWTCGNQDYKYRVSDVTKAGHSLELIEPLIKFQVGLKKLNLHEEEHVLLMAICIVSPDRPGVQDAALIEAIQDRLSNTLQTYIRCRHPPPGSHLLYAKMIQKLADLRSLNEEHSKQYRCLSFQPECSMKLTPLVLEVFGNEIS
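Reagent solutions, kept cold and dark, are dispensed first; compounds are then pinned in at 23 nl, plates briefly spun, and incubated 2 h at ambient temperature. Inhibition of VDR–SRC2-3 peptide binding is read by fluorescence polarization.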
PLK1 PBD block: PLK1 (human) polo-box domain binding inhibition. P53350. Plk1 PBD binding of FITC phosphopeptide, fluorescence polarization. Potency, µM, for inactives: max response, negative = inhibition, usual class: inhibitors. hit rate 2.8% among 360,000. AID 720504; further: series mostly up to about 57 µM; on the % scale 0 is the no-effect control and ±100 the full control effect; nearly all actives have a fitted effect of over 65% in size
KAT2A inh: inhibitors of human GCN5L2 histone acetyltransferase; hit rate 0.21% among 390,000; Potency, µM (top dose mostly 58.9 µM), without a hit: at the top dose activity change, negative = inhibition, actives largely listed as inhibitors; GCN5L2 HAT assay, ThioGlo1 CoA-SH fluorescence; further: on the % scale 0 is the no-effect control and ±100 the full control effect
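Fluorescence readout, Ex340nm/Em540nm: ThioGlo1 (50uM final) reacts with free CoA thiol released as 20nM GCN5L2 acetylates H3(1-25) peptide (75uM) using acetyl-CoA (70uM). Compound and enzyme sat 15 min beforehand; 20 min room-temperature reaction.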
Numbers without * were called inactive; ? = inconclusive; . = no result given; ! = not active in a repeat. Unless noted, the call rests on the fitted dose curve; in most records, active means well fitted curve in the direction sought with a large enough effect; inconclusive means small, poorly fitted or top-dose-only effect, or another doubt; inactive means no such curve, though single readings can be large; an effect the other way counts as inactive or inconclusive. Potency means the concentration at half of the fitted maximal effect.

SMILES	USP1-UAF1 inh	PTAP TSG101 blk	VDR inhibitor	PLK1 PBD block	KAT2A inh
O=S(=O)(Nc1ccccc1Cl)c1cc(NC(=S)NCCN2CCOCC2)ccc1Cl	-10.7%	-1.3%	-17.2%	-28.8%	-6.3%
O=[N+]([O-])c1ccc2[nH]c(=S)[nH]c2c1	?	-5.7%	-9.1%	26.7µM*	.
CCNc1nc(NCC)n2c(SCC(=O)Nc3ccc(CC)cc3)nnc2n1	-11.3%	5.6%	50.1µM*	6.7µM*	-14.4%
CCNC(=S)Nc1ccc2cn[nH]c2c1	1.1%	-9.3%	1.8%	23.8µM*	3.8%
Cc1ccc(-c2nc3c4ccccc4n(CC(=O)NCc4ccc(F)cc4)c(=O)n3n2)cc1	-11.8%	.	3.9%	.	-2.5%
COc1c(C)cc(Br)cc1C(=O)NC(=S)Nc1ccc(Cl)c(C(=O)O)c1	-7.7%	-5.8%	-15.7%	16.8µM*	-4.7%
CCOc1ccc(Nc2nc(-c3cccc(Cl)c3)c3c(n2)-c2ccccc2OC3)cc1	-5.5%	.	-7.7%	.	-5.7%
CN(C(=O)CN1CCN(c2ccccc2F)CC1)C1CCCc2ccccc21 (stereo unspecified)	-11.9%	-6.2%	1.5%	-4.9%	-4.2%
COc1cc2c(cc1OC)C(COc1ccc3c(C)cc(=O)oc3c1)N(C(=O)c1cccc(C)c1)CC2 (stereo unspecified)	-2.4%	.	7.9%	.	-5.4%
CCCCN(C(=O)c1ccc(-c2ccc(Cl)cc2)o1)c1c(N)n(CCCC)c(=O)[nH]c1=O	4.8%	-1.4%	70.8µM*	-20.3%	-0.7%
CC(C)(C)C1(C)OC(=O)C(=Cc2ccc(OCC(=O)Nc3ccccc3)cc2)C(=O)O1 (stereo unspecified)	-15.3%	0.0%	10.6%	2.38µM*	-0.6%
Cc1ccc(-c2nc(NCc3ccco3)n(C(=O)c3ccco3)n2)cc1	-17.7%	-8.6%	-5.5%	-4.5%	-5.0%
CC(=O)[C@@H]1[C@@H]2C(=O)N(c3ccc(F)c(Cl)c3)C(=O)[C@@H]2C2c3ccccc3C=CN21 (stereo partly specified)	.	.	.	.	-3.9%
CC1CCN(c2ccc(NC(=S)NC(=O)c3ccco3)cc2)CC1	-6.3%	-2.8%	-6.7%	-7.3%	22.4µM*
CCN1CCN(C(=O)C2CCC(=O)N(CCCN3CCCC3=O)C2)CC1 (stereo unspecified)	-23.3%	-0.4%	-9.1%	-0.7%	-4.7%
O=C(c1ccncc1)N1CCC2(CCCN(c3cccc(-c4ccccc4)c3)C2)CC1	.	.	44.7µM*	.	-28.5%
COc1cccc(CN2C(=O)c3ccccc3Sc3ccc(C(=O)NCCc4ccc(C)cc4)cc32)c1	?	.	-10.4%	.	-6.3%
CC(C)Oc1ccc(C(=O)CCN2CCOCC2)cc1	-22.5%	-1.8%	44.7µM*	?	.
CSc1ccc(CCNC(=O)c2csc3c2CCCCC3)cc1	-5.6%	.	-1.9%	.	-1.7%
Cc1cc(/C=C2\NC(=O)NC2=O)c(C)n1-c1ccc(N2CCOCC2)cc1	?	3.1%	7.8%	-6.5%	-13.0%
O=C(O)CC(NCc1ccco1)C(=O)OCCCl (stereo unspecified)	-17.8%	-0.9%	-0.6%	-6.7%	-4.4%
CC(=O)c1cccc(NC(=O)Cn2cnc(S(=O)(=O)N3CCCCC3)c2)c1	?	-1.4%	20.3%	1.1%	1.0%
Cc1ccc(NC(=O)CCC(=O)NNC(=O)Cc2ccccc2)cc1C	3.8%	3.5%	4.3%	-6.1%	-29.9%
COCc1nnc(NC(=O)C2CCN(C(=O)c3ccccc3)CC2)s1	.	.	2.0%	.	.
Cc1ccc(CNC(=O)Cn2c(=O)n(Cc3ccccc3)c(=O)c3c2c2cc(C)ccc2n3C)cc1	-29.9%	.	-0.6%	.	-2.8%
CCc1ccc(-n2c(=O)c3c4c(sc3n(CC(=O)c3ccc(Cl)cc3)c2=O)CCC4)cc1	-11.0%	.	-0.8%	.	0.3%
COC(=O)c1cn(C(=O)c2ccc3c(c2)OCO3)c2ccccc12	-13.2%	.	.	-6.2%	.
CCOC(=O)c1c(N2C(=O)Nc3cc(Cl)c(Cl)cc3N2O)sc2c1CCCCC2	-7.0%	-10.5%	?	13.4µM*	?
C=CC1=C(C)C2=Cc3c(C=C)c(C)c4[n]3[Sn+2][n]3c(c(C)c(CCC(=O)O)c3=CC3=NC(=C4)C(C)=C3CCC(=O)O)=CC1=N2	.	.	35.5µM*	.	?
Cc1ccccc1-n1sc2cc(F)ccc2c1=O	-20.1%	0.2%	?	1.19µM*	1.26µM*
